About 5,800 (36%) of roughly 16,000 compounds were called active. About 23% were inconclusive and are not listed. Some of the results follow. Unmarked numbers belong to inactive results. Calls come from the whole dose curve; as a rule, active = well fitted curve in the direction sought with a large enough effect; inconclusive = small, poorly fitted or top-dose-only effect, or effect the other way; inactive = no such curve, though single readings can be large or run the other way.
These molecules were tested against Cytochrome P450 2C19 (Homo sapiens) (UniProt P33261) (assay: Cytochrome panel assay with activity outcomes). Conditions: recombinant CYP, pro-luciferin dealkylation, luminescence, p450-cyp2c19; series mostly up to 57.1 µM.
Chain of Cytochrome P450 2C19 (Homo sapiens) (P33261 whole entry, looked up): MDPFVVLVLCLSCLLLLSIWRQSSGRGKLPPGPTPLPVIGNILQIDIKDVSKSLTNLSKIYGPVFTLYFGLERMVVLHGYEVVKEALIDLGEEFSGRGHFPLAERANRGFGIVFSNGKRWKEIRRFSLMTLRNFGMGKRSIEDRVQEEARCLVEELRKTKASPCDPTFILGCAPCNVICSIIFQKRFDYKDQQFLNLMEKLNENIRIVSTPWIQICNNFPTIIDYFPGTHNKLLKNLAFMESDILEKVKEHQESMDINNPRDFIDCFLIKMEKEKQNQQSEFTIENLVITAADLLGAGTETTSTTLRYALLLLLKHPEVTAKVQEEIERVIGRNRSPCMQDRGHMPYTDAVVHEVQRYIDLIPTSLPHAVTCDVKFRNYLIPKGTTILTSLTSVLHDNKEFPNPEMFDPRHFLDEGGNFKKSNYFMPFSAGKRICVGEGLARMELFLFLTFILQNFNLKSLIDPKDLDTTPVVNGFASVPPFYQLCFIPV
With `COc1cc2ccccc2cc1C(=O)Nc1ccc(S(=O)(=O)Nc2cc(C)on2)cc1` the AC50 was “inactive”.
`NC(=O)c1cc[n+](CC2=C(C(=O)O)N3C(=O)[C@@H](NC(=O)[C@H](c4ccccc4)S(=O)(=O)[O-])[C@@H]3SC2)cc1` was tested, and the AC50 was “inactive”.
With `CCCN(CCC)C(=O)[C@@H](CCC(=O)O)NC(=O)c1ccccc1` the AC50 was “inactive”.
`CC(=O)[C@H]1CC[C@@H]2[C@H]3CC=C4C[C@@H](O)CC[C@]4(C)[C@H]3CC[C@]12C` gave an activity, negative = inhibition of -28.4% [at 25.6 µM].
`COc1ccc(NC(=O)N2CC[C@@]3(CCCN(C(=O)c4cc(C(F)(F)F)cc(C(F)(F)F)c4)C3)C2)cc1` was tested, and the AC50 was “inactive”.
`COc1cccc(Cn2c(=O)c(CCc3ccccc3)nc3cnc(N(C)C)nc32)c1` was tested, and the AC50 was 794 nM (active).
`Clc1ccccc1-c1nc(-n2ccnc2)c2ccccc2n1` was tested, and the AC50 was 7940 nM (active).
In the case of `Cc1c(/C=C2\SC(=O)N(CC(=O)Nc3ccc4c(c3)OCO4)C2=O)c2ccccc2n1C`, the AC50 is reported as 2510 nM (active).
For `CC(=O)c1ccc(N2CCC(c3cc(-c4ccc(Cl)cc4Cl)n[nH]3)CC2)c([N+](=O)[O-])c1`, the AC50 was 282 nM (active).
In the case of `O=[N+]([O-])c1ccc2c(c1)Cc1cc(N=Cc3ccc4c(c3)OCO4)ccc1-2`, the activity, negative = inhibition is reported as -19.5% [at 11.4 µM].
With `C#CCn1c(=O)c2c(ncn2C)n(C)c1=O` the AC50 was “inactive”.
With `CCCCN1CCC(COC(=O)c2cc(Cl)c(N)c3c2OCCO3)CC1` the AC50 was “inactive”.
With `CC(C)Cn1cnc2c(SCc3ccccn3)nc(N)nc21` the activity, negative = inhibition was 9.26% [at 11.4 µM].
With `CC(C)=CCC/C(C)=C/CC/C(C)=C/CSc1ccccc1C(=O)O` the AC50 was “inactive”.
With `O=C(NCCCn1ccnc1)Nc1ccc(Cl)cc1` the AC50 was 56.2 nM (active).
For `COc1ccc(NC(=O)CN(C)S(=O)(=O)c2ccc(Cl)cc2)c([N+](=O)[O-])c1`, the AC50 was 8910 nM (active).
With `CN(C)c1ncc2ncc(=O)n(Cc3cccs3)c2n1` the AC50 was 10000 nM (active).
In the case of `COc1ccc(-n2c(=O)c(-c3cccs3)nc3cnc(N4CCOCC4)nc32)cc1`, the AC50 is reported as “inactive”.
With `CN1CC(c2ccccc2)C2(COc3ccccc3C2=O)C12C(=O)Nc1ccccc12` (centres undefined) the AC50 was 1120 nM (active).
`O=C1[C@H]2O[C@@H]2[C@@H](O)[C@H]2[C@H]1CCn1c(=O)n(Cc3cc4c(cc3Cl)OCO4)c(=O)n12` showed an activity, negative = inhibition of 14.6% [at 11.4 µM].
For `COC(=O)c1cc(OC)c(OC)cc1NC(=O)CSc1ccc(C)cc1`, the AC50 was 1780 nM (active).
`O=C1COc2ccccc2CN1` was tested, and the AC50 was “inactive”.
Molecule `CCN=C(N)CSS(=O)(=O)O` has an activity, negative = inhibition of -0.003% [at 11.4 µM].
With `O=C(CC(=O)c1ccncc1)c1ccccc1` the AC50 was 398 nM (active).
`O[C@@H](c1ccccc1)C1CCN(CCc2ccccc2)CC1` was tested, and the AC50 was “inactive”.
`CCOc1cc(-c2noc(N)c2C#N)cc(OCC)c1OCC` was tested, and the AC50 was 15800 nM (active).
For `Cc1ccc2[nH]c(=O)c(NC(N)=S)nc2c1`, the AC50 was 20000 nM (active).
With `COc1cccc(Cn2c(=O)c(CCc3ccccc3)nc3cnc(OC)nc32)c1` the AC50 was 15800 nM (active).
In the case of `O=C(CCCN1CCC(O)(c2cccc(C(F)(F)F)c2)CC1)c1ccc(F)cc1`, the AC50 is reported as “inactive”.
In the case of `c1cncc(CNc2cc(-c3ccoc3)ncn2)c1`, the AC50 is reported as “inactive”.
`C[N+](C)(CCCOc1ccccc1)c1ccccc1` showed an activity, negative = inhibition of -7.56% [at 25.6 µM].
For `Cn1cc(/C=C2/SC(=O)N(CC(=O)Nc3ccc4c(c3)OCO4)C2=O)c2ccccc21`, the AC50 was 794 nM (active).
With `CC(=O)N1CCC2(CC1)CN(C(c1ccccc1)c1ccccc1)C2` the AC50 was “inactive”.
In the case of `Nc1nc2c(c(=O)[nH]1)N(C=O)[C@H](CNc1ccc(C(=O)N[C@@H](CCC(=O)O)C(=O)O)cc1)CN2`, the activity, negative = inhibition is reported as 4.69% [at 25.6 µM].
`COc1cc(/C=N/Nc2snc(SC)c2C#N)cc(OC)c1OC` was tested, and the AC50 was 14100 nM (active).
`CN(C)c1ncnc2ccc(-c3ccccc3C#N)cc12` was tested, and the AC50 was “inactive”.
With `O=C(N/N=C\c1cn(-c2ccccc2)nc1-c1ccccc1)c1ccc2c(c1)OCO2` the AC50 was 3160 nM (active).
Molecule `CCCCNc1ccc(C(=O)OCCOCCOCCOCCOCCOCCOCCOCCOCCOC)cc1` has an activity, negative = inhibition of 2.87% [at 25.6 µM].
With `C[C@@H]1C[C@H](OC(=O)c2ccccc2O)CC(C)(C)C1` the AC50 was 10000 nM (active).
With `CC(=O)c1c(C(C)=O)c(C)n(NC(=O)c2ccncc2)c1C` the AC50 was 200 nM (active).
`C=C1C(=O)O[C@@H]2[C@@H]1CC/C(C)=C\CC[C@@]1(C)O[C@H]21` was tested, and the AC50 was “inactive”.
With `Cc1ccccc1OCC(=O)OC1CCN(C)CC1` the AC50 was “inactive”.
With `COc1ccc(/C=N/Nc2snc(SC)c2C#N)cc1OC` the AC50 was 5010 nM (active).
`COc1ccc(NC(=O)CSc2nncn2C)c([N+](=O)[O-])c1` was tested, and the AC50 was 31600 nM (active).
In the case of `NCCSc1nc2ccccc2s1`, the AC50 is reported as 1580 nM (active).
For `O=C(O)c1ccccc1Nc1ccccc1`, the AC50 was “inactive”.
`N/C(=N\OC(=O)c1cc(-c2ccccc2)nc2ccccc12)c1ccc(Cl)cc1` was tested, and the AC50 was 7940 nM (active).
In the case of `COc1ccc(-c2nc3cnc(OC)nc3n(Cc3cccc(OC)c3)c2=O)cc1`, the AC50 is reported as “inactive”.
In the case of `O=C(Nc1c[nH]c(=O)[nH]c1=O)Oc1ccccc1`, the activity, negative = inhibition is reported as -12.9% [at 11.4 µM].
With `CN(C)c1ncc2nc(CCc3ccccc3)c(=O)n(Cc3cccs3)c2n1` the AC50 was 6310 nM (active).
For `COc1cccc(Cn2c(=O)cnc3cnc(N(C)C)nc32)c1`, the AC50 was 2510 nM (active).
For `COc1ccc(O[C@H]2C=C[C@@H](c3ccccc3)O[C@H]2COC(=O)N2CCCCC2)cc1`, the AC50 was 501 nM (active).
For `CCN(CC)[C@@H](C)CN1c2ccccc2Sc2ccccc21`, the AC50 was “inactive”.
With `COc1ccc(-c2cc(C3CCN(c4ccc(C(C)=O)cc4[N+](=O)[O-])CC3)[nH]n2)cc1` the AC50 was 2240 nM (active).
`C/C(=C\c1ccco1)C1C(C#N)=C(N)Oc2n[nH]c(-c3ccccc3)c21` (centres undefined) was tested, and the AC50 was 2240 nM (active).
With `O=C(CCCn1c(=S)[nH]c2cc3c(cc2c1=O)OCO3)N1CCN(c2ncccn2)CC1` the AC50 was 22400 nM (active).
In the case of `COc1ccc(Sc2ccc(NC(=O)c3ccccc3Cl)cc2C#N)cc1`, the AC50 is reported as 2820 nM (active).
With `N#Cc1cc2nc(O)c(O)nc2cc1[N+](=O)[O-]` the AC50 was “inactive”.
`O=c1ccnc(SCc2ccc(Cl)cc2)[nH]1` gave an activity, negative = inhibition of -32.7% [at 11.4 µM].
For `CC(=O)Nc1ccc(NCN2C(=O)C3C4CCC(C4)C3C2=O)cc1` (centres undefined), the AC50 was “inactive”.
In the case of `Cn1c(CN2CCCCC2)nc2cc(NC(=O)c3ccc(Cl)cc3)ccc21`, the AC50 is reported as 28200 nM (active).
`N#[N+]c1ccc(Nc2ccccc2)cc1` showed an activity, negative = inhibition of 23.3% [at 11.4 µM].
In the case of `COc1ccccc1CN1CC2(CCN(S(C)(=O)=O)CC2)C1`, the AC50 is reported as “inactive”.
`CCn1c(C)cc(/C=C2\SC(=O)N(CC(=O)Nc3ccc(C)c(C)c3)C2=O)c1C` was tested, and the AC50 was 1120 nM (active).
With `O=C(c1ccc(N2CCCCC2)c([N+](=O)[O-])c1)N(Cc1ccccc1)c1ccccn1` the AC50 was 14100 nM (active).
`CCNc1ncc2nc(CCc3ccccc3)c(=O)n(Cc3cccc(OC)c3)c2n1` was tested, and the AC50 was 6310 nM (active).
With `C[C@@H](CN1CCC(Cc2ccccc2)CC1)[C@@H](O)c1ccc(O)cc1` the AC50 was “inactive”.
For `O=C(N/C(=C\c1cccnc1)C(=O)N1CCOCC1)c1cccc(Br)c1`, the AC50 was “inactive”.
For `CC(C)n1cc(/C=C2/SC(=O)N(CC(=O)Nc3ccc4c(c3)OCO4)C2=O)c2ccccc21`, the AC50 was 5010 nM (active).
For `COc1ccc(-n2cccc2C=O)cc1OC`, the AC50 was “inactive”.
In the case of `CCCc1nnc(SCC(=O)N2CCCCC2)n1CCCOC`, the AC50 is reported as “inactive”.
For `CCC(C(=O)c1ccccc1)N(C(=O)c1ccccc1Cl)N1C(=O)C2C3C=CC(C3)C2C1=O` (centres undefined), the AC50 was 3550 nM (active).
With `CC(=O)c1ccc(N2CCC(c3cc(-c4ccc(Cl)cc4)n[nH]3)CC2)c([N+](=O)[O-])c1` the AC50 was 501 nM (active).
`Cc1cccc(Nc2ccncc2S(=O)(=O)NC(=O)NC(C)C)c1` was tested, and the AC50 was “inactive”.
`COc1ccc([C@H]2Sc3ccccc3N(CCN(C)C)C(=O)[C@H]2OC(C)=O)cc1` was tested, and the AC50 was “inactive”.
With `CC(=O)c1cc(CC=C(C)C)c(O)cc1O` the AC50 was 2820 nM (active).
`COc1ccc([C@@H]2CNC(=O)C2)cc1OC1CCCC1` was tested, and the AC50 was “inactive”.
With `CS(=O)(=O)Nc1cccc(-c2ccc3ncnc(N4CCOCC4)c3c2)c1` the AC50 was “inactive”.
With `C[N+]1(CC(=O)OCCCc2ccccc2)CCOCC1` the AC50 was “inactive”.
In the case of `CC1Cc2ccccc2N1C(=O)C1CCCCN1S(=O)(=O)c1ccccc1` (centres undefined), the AC50 is reported as 2240 nM (active).
`O=C(O)/C=C\C=C/c1ccc2c(c1)OCO2` gave an activity, negative = inhibition of 23.6% [at 11.4 µM].
With `CCOc1cc(C)ccc1OCc1nnc(SCC(=O)c2cccc([N+](=O)[O-])c2)n1CC` the AC50 was “inactive”.
With `CN(C)c1ncc2nc(CCc3ccccc3)c(=O)n(Cc3ccc(F)cc3)c2n1` the AC50 was 794 nM (active).
With `Cc1cnc(CNc2cc(-c3ccccc3CN(C)C)ncn2)cn1` the AC50 was “inactive”.
For `COc1cccc(Cn2c(=O)c(-c3cccc(C#N)c3)nc3cnc(OC)nc32)c1`, the AC50 was 10000 nM (active).
In the case of `O=C1C(O)=C(O)C(=O)C(O)=C1O`, the AC50 is reported as “inactive”.
For `O=[N+]([O-])c1cccc(/C=N/Nc2cc(Cl)nc(-c3ccccc3)n2)c1`, the AC50 was 2000 nM (active).
`C=C1c2cccc(O)c2C(O)=C2C(=O)[C@@]3(O)C(O)=C(C(N)=O)C(=O)[C@@H](N(C)C)[C@@H]3[C@@H](O)[C@H]12` was tested, and the AC50 was “inactive”.
With `CCOC(=O)CC(Nc1nc(N2CCOCC2)nc(N2CCOCC2)n1)c1ccccc1Cl` (centres undefined) the AC50 was 3160 nM (active).

Source: PubChem BioAssay AID1851 (National Center for Advancing Translational Sciences (NCATS), 2009)
% is set by controls: 0 for no effect and ±100 for the full control effect.
